Experimental findings from the supplement of paper PMC9023506 are described below.

What all share (conditions): 10 µM; exposure time: 3 h pre-incubation + 3 h imaging
Test [1] relates to Danio rerio larvae (5 dpf). Put plainly: excitability to 1-s acoustic pulses, difference vs DMSO (percentage points (treated minus DMSO)); higher = more of the behaviour than the DMSO vehicle control. A digest of the protocol:
(§1)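 Five-days-post-fertilisation wild-type zebrafish larvae were held in 96-well ProxiPlates and exposed to each library drug at a final 10 µM, diluted 1000× from DMSO stocks into egg water, with 48 larvae per drug. Exposure lasted 3 h before and 3 h during imaging at 28.5 °C, with images taken every 6 s across a 3-h program of rest, moving coloured lines and acoustic pulses. An ImageJ macro scored movement and upper-half location, and each behaviour score is the treated-group mean minus the vehicle-group mean, expressed in percentage points.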

For test [2], the system named is Danio rerio larvae (5 dpf). Description: activity during first hour (no stimuli), difference vs DMSO (percentage points (treated minus DMSO)); higher = more of the behaviour than the DMSO vehicle control. The essentials:
as §1

In test [3] the test system is Danio rerio larvae (5 dpf). Put plainly: startle response to 20-s acoustic pulses, difference vs DMSO (percentage points (treated minus DMSO)); higher = more of the behaviour than the DMSO vehicle control. A digest of the protocol:
as §1

Test [4] relates to Danio rerio larvae (5 dpf). Description: optomotor response to fast red moving lines, difference vs DMSO (percentage points (treated minus DMSO)); higher = more of the behaviour than the DMSO vehicle control. A digest of the protocol: as §1
For test [5], the system named is Danio rerio larvae (5 dpf). Description: optomotor response to red moving lines, difference vs DMSO (percentage points (treated minus DMSO)); higher = more of the behaviour than the DMSO vehicle control. A digest of the protocol:
as §1

In test [6] the test system is Danio rerio larvae (5 dpf). Description: optomotor response to blue moving lines, difference vs DMSO (percentage points (treated minus DMSO)); higher = more of the behaviour than the DMSO vehicle control. A digest of the protocol:
as §1

Test [7] relates to Danio rerio larvae (5 dpf). Description: optomotor response to green moving lines, difference vs DMSO (percentage points (treated minus DMSO)); higher = more of the behaviour than the DMSO vehicle control. The essentials: as §1
The subject of test [8] is Danio rerio larvae (5 dpf). Put plainly: habituation to 1-s acoustic pulses, difference vs DMSO (percentage points (treated minus DMSO)); higher = more of the behaviour than the DMSO vehicle control. A digest of the protocol: as §1
Test [9] has as its system Danio rerio larvae (5 dpf). Description: activity during period 15 (no stimuli), difference vs DMSO (percentage points (treated minus DMSO)); higher = more of the behaviour than the DMSO vehicle control. The essentials:
as §1

Where a name gives a salt, the structure may show the parent alone.

For the compound `Clc1ccccc1C(c1ccccc1)(c1ccccc1)n1ccnc1` [Clotrimazole], the “excitability to 1-s acoustic pulses” value in test [1] turned out to be 14. In addition, the “activity during first hour” value in [2] is -21.6. Further, the “startle response to 20-s acoustic pulses” value in [3] is 4.06.

For `CN/C(=N\CCSCc1nc[nH]c1C)NC#N` [Cimetidine], the “activity during first hour” value in test [2] came out at 3.11. In addition, the optomotor response in test [4] was -7.27.

For the compound `CC(C)C(=O)Nc1ccc([N+](=O)[O-])c(C(F)(F)F)c1` [Flutamide], the “excitability to 1-s acoustic pulses” value in test [1] was -5.4. Moreover, the “optomotor response to red moving lines” value in [5] is -10.8. Further, the “optomotor response to blue moving lines” value in [6] is -17.2. Moreover, the “optomotor response to green moving lines” value in [7] is -1.99. For the same compound, the optomotor response in test [4] is -21.1.

Consider `Cc1nc(-c2ccc(OCC(C)C)c(C#N)c2)sc1C(=O)O` [Febuxostat], for which, in [8], the “habituation to 1-s acoustic pulses” value was -2.75. In addition, the “excitability to 1-s acoustic pulses” value in test [1] was -0.372. For the same compound, in test [2], the “activity during first hour” value was -0.179. In test [4], the optomotor response is 8.02.

As to `O=C(O)C[C@H](O)C[C@H](O)/C=C/c1c(C2CC2)nc2ccccc2c1-c1ccc(F)cc1` [Pitavastatin calcium], the “optomotor response to red moving lines” value in test [5] worked out at 3.56. Besides, the “optomotor response to blue moving lines” value in test [6] was 11. In addition, the “startle response to 20-s acoustic pulses” value in test [3] worked out at 1.52.

Consider `CC1(C)O[C@@H]2[C@@H](CO[C@@]3(COS(N)(=O)=O)OC(C)(C)O[C@@H]23)O1` [Topiramate], for which the “excitability to 1-s acoustic pulses” value in test [1] amounted to 4.36. Besides, the “optomotor response to red moving lines” value in [5] was -0.793. For the same compound, the “activity during period 15” value in [9] was 3.85. The “optomotor response to blue moving lines” value in [6] was -3.75.

For the compound `OCc1cc(C(O)CNCCCCCCOCCCCc2ccccc2)ccc1O` (centres undefined) [Salmeterol xinafoate], the “activity during first hour” value in test [2] worked out at 14.1. In addition, in [3], the “startle response to 20-s acoustic pulses” value is -5.23.

Turning to `CC/C(=C(\c1ccccc1)c1ccc(OCCN(C)C)cc1)c1ccccc1` [Tamoxifen citrate], the “optomotor response to red moving lines” value in [5] is -11. For the same compound, the “optomotor response to blue moving lines” value in test [6] is -14.3. Further, the “optomotor response to green moving lines” value in [7] was -10. Further, the “startle response to 20-s acoustic pulses” value in test [3] was -0.535.

Consider `Nc1cc(N2CCCCC2)nc(N)[n+]1[O-]` [Minoxidil], for which the “activity during first hour” value in test [2] was 2.82. The optomotor response in test [4] was 2.09.

Take `N#C[C@@H]1C[C@@H]2C[C@@H]2N1C(=O)[C@@H](N)C12CC3CC(CC(O)(C3)C1)C2` [Saxagliptin hydrochloride]: the “habituation to 1-s acoustic pulses” value in [8] is 1.97. In addition, the “optomotor response to red moving lines” value in [5] was -1.45. In addition, the “activity during period 15” value in test [9] was 5.2. The “optomotor response to blue moving lines” value in [6] is -7.01. For the same compound, in test [7], the “optomotor response to green moving lines” value is -3.2. Besides, the “startle response to 20-s acoustic pulses” value in test [3] stood at 4.85.

For `COCCc1ccc(OCC(O)CNC(C)C)cc1` (centres undefined) [Metoprolol tartrate], the “habituation to 1-s acoustic pulses” value in test [8] is -3.95. In addition, in test [5], the “optomotor response to red moving lines” value is -1.5. Moreover, the “optomotor response to blue moving lines” value in [6] came out at 10.9.

Regarding `Nc1nc(Cl)nc2c1ncn2[C@@H]1O[C@H](CO)[C@@H](O)[C@@H]1F` [Clofarabine], the “excitability to 1-s acoustic pulses” value in test [1] came to 2.22. Besides, the “activity during first hour” value in test [2] is -3.77. In addition, the “optomotor response to green moving lines” value in test [7] amounted to 7.3.

With `C=C1[C@H](CO)[C@@H](O)C[C@@H]1n1cnc2c(=O)[nH]c(N)nc21` [Entecavir], the “optomotor response to red moving lines” value in test [5] was found to be 1.68.

With `CC(C)COCC(CN(Cc1ccccc1)c1ccccc1)N1CCCC1` (centres undefined) [Bepridil hydrochloride], in [5], the “optomotor response to red moving lines” value stood at 3.6. Moreover, in [3], the “startle response to 20-s acoustic pulses” value is -5.17. The optomotor response in test [4] was 7.72.

In the case of `CCOC(=O)N1CCC(=C2c3ccc(Cl)cc3CCc3cccnc32)CC1` [Loratidine], the “optomotor response to red moving lines” value in test [5] is -14.1. In test [7], the “optomotor response to green moving lines” value is -5.38. Moreover, the optomotor response in test [4] was -26.1.

As for `CN(C)CCc1c[nH]c2ccc(Cn3cncn3)cc12` [Rizatriptan benzoate], the “excitability to 1-s acoustic pulses” value in [1] was -3.58. Also, the “optomotor response to red moving lines” value in test [5] amounted to 14.6. Further, the “startle response to 20-s acoustic pulses” value in test [3] is 4.29.

For the compound `COc1cc2nc(N3CCN(C(=O)c4ccco4)CC3)nc(N)c2cc1OC` [Prazosin hydrochloride], the “optomotor response to red moving lines” value in test [5] was -6.9. For the same compound, the “startle response to 20-s acoustic pulses” value in test [3] was found to be 5.19.

In the case of `CCCCc1nc(Cl)c(CO)n1Cc1ccc(-c2ccccc2-c2nnn[nH]2)cc1` [Losartan potassium], the “excitability to 1-s acoustic pulses” value in test [1] was 5.58. Also, the “optomotor response to blue moving lines” value in test [6] was -6.92. The “optomotor response to green moving lines” value in test [7] was -0.568.

As to `CN1CCC[C@@H]1Cc1c[nH]c2ccc(CCS(=O)(=O)c3ccccc3)cc12` [Eletriptan hydrobromide], the “activity during period 15” value in [9] is -0.424. Moreover, in test [6], the “optomotor response to blue moving lines” value stood at 5.86. For the same compound, the “optomotor response to green moving lines” value in test [7] is 6.81. Also, the optomotor response in test [4] is -9.58.

As for `C/C(O)=C(\C#N)C(=O)Nc1ccc(C(F)(F)F)cc1` [Teriflunomide], the “optomotor response to red moving lines” value in [5] was -3.45. For the same compound, in [7], the “optomotor response to green moving lines” value is -10.8. Moreover, in test [3], the “startle response to 20-s acoustic pulses” value was -4.42.

As to `Cc1ccc(-c2cc(C(F)(F)F)nn2-c2ccc(S(N)(=O)=O)cc2)cc1` [Celecoxib], in test [1], the “excitability to 1-s acoustic pulses” value was 6.46. The “optomotor response to red moving lines” value in test [5] is -3.89. In addition, in test [9], the “activity during period 15” value was found to be 3.28. The “startle response to 20-s acoustic pulses” value in test [3] was -6.81.

As for `CC(=O)Oc1ccccc1C(=O)O` [Aspirin], the “optomotor response to red moving lines” value in test [5] amounted to 7.38. Besides, in test [9], the “activity during period 15” value is -1.19. The optomotor response in test [4] is -7.85.

Regarding `COCCCOc1cc(C[C@@H](C[C@H](N)[C@@H](O)C[C@H](C(=O)NCC(C)(C)C(N)=O)C(C)C)C(C)C)ccc1OC` [Aliskiren hemifumarate], in [5], the “optomotor response to red moving lines” value was determined as 0.559. The “activity during period 15” value in test [9] was -3.61. Moreover, in test [4], the optomotor response turned out to be 2.22.

Take `CNS(=O)(=O)Cc1ccc2[nH]cc(CCN(C)C)c2c1` [Sumatriptan succinate]: the “optomotor response to red moving lines” value in test [5] was -6.18. Also, the “activity during period 15” value in test [9] was 3.89. The optomotor response in test [4] is -17.2.

`CN1CC(=O)N2[C@H](c3ccc4c(c3)OCO4)c3[nH]c4ccccc4c3C[C@@H]2C1=O` [Tadalafil]: the “habituation to 1-s acoustic pulses” value in [8] was -1.05. For the same compound, in [5], the “optomotor response to red moving lines” value is -0.75. The “activity during period 15” value in [9] is -1.47.

Turning to `CCc1c2c(nc3ccc(OC(=O)N4CCC(N5CCCCC5)CC4)cc13)-c1cc3c(c(=O)n1C2)COC(=O)[C@]3(O)CC`, in test [5], the “optomotor response to red moving lines” value is -8.71. In addition, the “activity during period 15” value in [9] is -8.3. Moreover, in test [4], the optomotor response amounted to 0.47.

Consider `COc1cc2nccc(Oc3ccc(NC(=O)C4(C(=O)Nc5ccc(F)cc5)CC4)cc3)c2cc1OC`, for which the “optomotor response to red moving lines” value in [5] was -13.9. Further, in test [4], the optomotor response was -16.9.

Turning to `C#CCN[C@@H]1CCc2ccccc21` [Rasagiline mesylate], the “excitability to 1-s acoustic pulses” value in test [1] is -3.66. The “optomotor response to blue moving lines” value in test [6] was found to be 15.8. For the same compound, the “optomotor response to green moving lines” value in test [7] is -10.1.

Consider `COc1c(C)c2c(c(O)c1C/C=C(\C)CCC(=O)O)C(=O)OC2` [Mycophenolic acid], for which the “optomotor response to red moving lines” value in [5] was -3.36. Moreover, in [4], the optomotor response was 10.7.
